Most compounds without a hit are left out; they make up all but 2.6% or so of the library.
A3G deaminase = APOBEC3G DNA deaminase inhibitors, primary screen, biochemical, fluorescence, single-stranded DNA substrate, uHTS; DNA dC->dU-editing enzyme APOBEC-3G (Homo sapiens), Q9HC16; recombinant A3G, ssDNA deamination FAM/TAMRA fluorescence; inhibition, % at 20 µM; 330,000 tested, 0.28% active;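 active = inhibition of at least 40% at 20 µM, with no more than 30% in the related APOBEC3A deaminase screen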
PABP FP inh = PABP poly(A) RNA binding inhibitors, primary screen, biochemical, fluorescence polarization, uHTS; Polyadenylate-binding protein 1 (Homo sapiens), P11940; calls only at 35 µM; 290,000 tested, 1% active;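 note: calls also rest on retests at 20 µM and on dose response follow-up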
PHOSPHO1 inh = PubChem AID 1565 | recombinant PHOSPHO1, absorbance phosphatase assay | inhibition, % at 13.3 µM | 290,000 tested, 1.1% active; in the data active = inhibition above about 60%
MLLE-PAM2 inh = inhibitors of PABP1 MLLE–PAM2 peptide binding, primary screen, biochemical, fluorescence polarization, FITC-PAM2, GST-MLLE | AID 588489, 2011 | Polyadenylate-binding protein 1 (Homo sapiens), P11940 | 360,000 tested, 0.36% active | inhibition, % at 20 µM; in the data active = inhibition above about 35%, passing the limit was not always enough
A3A deaminase = APOBEC3A ssDNA deaminase inhibitors, primary screen, selectivity assay for APOBEC3G inhibitor project, biochemical, FAM/TAMRA oligo cleavage fluorescence; DNA dC->dU-editing enzyme APOBEC-3A (Homo sapiens), P31941; recombinant A3A, FAM/TAMRA ssDNA deamination fluorescence; inhibition, % at 20 µM; 330,000 tested, 0.41% active;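 active = at least 40% inhibition at 20 µM here, with at most 30% in a related deaminase screen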
Target sequence (P31941 whole entry, looked up): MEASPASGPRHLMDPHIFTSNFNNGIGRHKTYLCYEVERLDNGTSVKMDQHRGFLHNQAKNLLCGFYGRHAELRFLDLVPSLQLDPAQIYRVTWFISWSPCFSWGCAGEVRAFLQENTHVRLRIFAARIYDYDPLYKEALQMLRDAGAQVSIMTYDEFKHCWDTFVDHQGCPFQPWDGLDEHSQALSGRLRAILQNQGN
eIF4H FP inh = human eIF4H binding inhibitors, primary screen, translation initiation inhibitor project, biochemical, uHTS, fluorescence polarization | AID 2012, 2009 | eIF4H fluorescence polarization binding assay | 290,000 tested, 0.94% active | inhibition, % at 35 µM | Eukaryotic translation initiation factor 4H (Homo sapiens), Q15056;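 note: calls also rest on retests at 20 µM and on dose response follow-up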
A number is an active result; – = inactive; ? = inconclusive; · = no result given; + = active, no number. Unless noted, the rule behind the calls is not given here.

SMILES	A3G deaminase	PABP FP inh	PHOSPHO1 inh	MLLE-PAM2 inh	A3A deaminase	eIF4H FP inh
CCOC(=O)CSC1=C(C#N)C(=O)NC(c2ccc(OC)c(OC)c2)S1 (stereo not given)	–	–	98	48	–	–
CCN(CC)Cc1cc(C(=O)O)c(C)o1	–	–	–	–	–	–
CN1CCN(C(=O)C[C@H]2C[C@H]3c4cc(NC(=O)NC5CCCCC5)ccc4O[C@H]3[C@@H](CO)O2)CC1	·	·	·	–	·	·
COc1ccc(OC)c(/C=N/NC(=O)CCc2ccc(O)c(O)c2)c1	–	+	–	–	–	21.0
O=C(NNC(=O)C1CCC1)c1ccccc1F	–	·	·	–	–	·
OCCN1CCN(C(=S)c2ccc(Cl)cc2)CC1	–	–	–	–	–	–
CSCCC(NS(=O)(=O)c1ccccc1F)C(=O)NCCCn1nc(C)cc1C (stereo not given)	–	·	·	–	–	·
O=C(O)c1ccc2c(c1)C(=O)N(c1cccc3ccccc13)C2=O	–	–	–	–	–	–
Cc1ccc(N(C(=O)C(F)(F)F)C(C(=O)NC2CCCCC2)c2cccs2)cc1C (stereo not given)	–	–	60	–	–	–
COc1ccccc1C(=O)NC(CCSC)C(=O)OCC(=O)c1ccc[nH]1 (stereo not given)	–	+	–	–	–	60
CCCC(=O)Nc1nc(C)c(-c2csc(Nc3cc(OC)ccc3OC)n2)s1	–	–	88.9	–	–	–
O=[N+]([O-])c1ccc(N2CCc3ccccc3C2)cc1	–	–	–	–	–	–
O=C(O)c1ccc(-n2cc(-c3cc4ccccc4oc3=O)[nH]c2=S)cc1	·	–	–	–	·	–
CCCCCNc1nc(N2CCCC2)c2c(c1C#N)CCN(C)C2	–	+	–	–	–	59.4
CN1CCN(S(=O)(=O)c2cccc(C(=O)Nc3sc4c(c3C(N)=O)CCCC4)c2)CC1	–	–	70	–	–	–
COc1ccc(CC(=O)Nc2cccc(S(=O)(=O)N3CCCCCC3)c2)cc1OC	·	–	–	–	·	–
CCCCC(=O)O	–	·	·	–	–	·
CCOc1cccc(N(C(=O)C2COc3ccccc3O2)C(C(=O)NC2CCCCC2)c2ccc(O)cc2)c1 (stereo not given)	–	–	–	–	–	–
Cc1cc(C(=O)NNC(=S)NC(=O)/C=C/c2ccccc2Cl)n[nH]1	–	–	94	–	–	–
O=C1C=CC(=O)c2c(O)c(N3CCN(CCOCCO)CC3)c(Br)c(O)c21	·	·	·	94	·	·
O=C(Nc1ccc(Oc2ccccc2)nc1)C1CCN(Cc2ccccc2)CC1	–	–	–	–	–	–
CCN(CC)S(=O)(=O)c1cccc(C(=O)N/N=C2\CCCC(=O)C2)c1	–	+	–	–	–	–
COc1cccc(/C=N/NC(=O)c2ccncc2)c1OC(=O)c1ccc(Br)cc1	–	?	–	58.7	–	?
COc1ccc(-c2nn3c(C4CCCCC4)nnc3s2)cc1OC	–	–	83	–	–	–
CCOc1ccc(N2C(=O)CS/C2=C(\C(Cl)=C(Cl)Cl)[N+](=O)[O-])cc1	–	–	86	–	–	–
SMILES	A3G deaminase	PABP FP inh	PHOSPHO1 inh	MLLE-PAM2 inh	A3A deaminase	eIF4H FP inh
C=CCCC(=O)Nc1nc(C)c(-c2csc(Nc3cc(OC)ccc3OC)n2)s1	–	–	71.9	–	–	–
O=S(=O)(c1ccccc1)N1CCN(S(=O)(=O)c2ccccc2)C1	–	–	–	–	–	–
O=c1c(O)cccc2cc(O)c(O)c(O)c12	–	+	–	38	–	102
COC(=O)c1ccccc1NC(=O)c1cc[n+]([O-])cc1	–	–	–	–	–	–
COCC(=O)N1CCCC(C(=O)c2ccc(-c3ccccc3)c(F)c2)C1 (stereo not given)	–	–	63	–	–	–
O=Cc1ccc(-c2nc3ccccc3s2)o1	–	–	–	–	–	–
Cc1cccc(S(=O)(=O)C(C#N)c2nc3ccccc3nc2N2CCOCC2)c1 (stereo not given)	–	?	78	–	–	?
COC(=O)C1=C(C)N(c2ccc(C)c(C)c2)/C(=C/c2ccco2)C1=O	–	–	–	–	–	18.3
Cc1ccsc1/C=C1/NC(=O)N(Cc2ccc(F)cc2)C1=O	–	–	–	–	–	–
COc1ccccc1N(CC(O)CN1CCC(C)CC1)S(=O)(=O)c1ccccc1 (stereo not given)	–	–	–	–	–	–
CCOC(=O)N1CCN(c2nc3ccccc3nc2C(C#N)S(=O)(=O)c2ccc(C)cc2)CC1 (stereo not given)	–	+	–	–	–	122
CC(=O)Nc1nc2n(n1)C(c1ccccc1)C=C(c1ccccc1)N2 (stereo not given)	–	–	–	59	–	–
COc1cccc(-n2c(SCC(N)=O)nc3ccccc3c2=O)c1	–	–	–	–	–	58
O=C(NC(=S)NCCC1=CCCCC1)c1ccccc1Br	–	–	–	45	–	–
CC1(C)CC(=O)C=C(c2ccc(-c3cnn(Cc4ccccc4)c3)cc2)C1=O	·	·	·	–	·	·
COc1ccc(C2=NOC(C(=O)NCc3ccccn3)C2)cc1 (stereo not given)	–	–	–	–	–	–
O=C1c2ccc([N+](=O)[O-])cc2NC(c2ccco2)N1/N=C/c1ccco1 (stereo not given)	–	–	–	–	–	56
CC1Cc2ccccc2N1C(=O)CCS(=O)(=O)c1ccc2c(c1)NC(=O)CS2 (stereo not given)	–	+	–	–	–	–
Cc1ccc(CN2CCC(C(=O)c3ccc(F)cc3)CC2)cc1	·	·	·	–	·	·
CN(C)c1ccc(NC(=O)CSc2nnc(-c3cccs3)n2Cc2ccco2)cc1	–	–	89.9	–	–	–
O=C(CC1(O)C(=O)Nc2ccccc21)c1ccccc1O (stereo not given)	–	–	–	–	–	–
OCC1OC(n2cnc3c(NCCc4ccccc4)ncnc32)C(O)C1O (stereo not given)	–	·	·	–	–	·
CCCCCCCC#Cc1ccccc1/C=N/S(=O)c1ccc(C)cc1 (stereo not given)	61	–	–	·	–	–
O=C(CN1C(=O)S/C(=C\c2cc(Cl)c(O)c(Cl)c2)C1=O)Nc1ccccc1	·	–	–	–	·	–
O=C(Cc1ccccc1F)Nc1cc(S(=O)(=O)N2CCCCC2)ccc1N1CCOCC1	·	·	·	–	·	·
COc1cccc(-n2c(COc3ccc(C)cc3)nnc2SCC(=O)O)c1	–	–	74	–	–	–
COc1cc(CN2CCNC(=O)C2CC(=O)NC2CCC2)cc(OC)c1 (stereo not given)	–	–	–	–	–	–
O=[N+]([O-])c1ccc(Cl)c2c1C1C=CCC1C(c1ccccn1)N2 (stereo not given)	–	–	–	–	–	–

Assay outcomes from PubChem.
